Whole data set: some 18,000 sequences, median “log2 normalized intensity” near 0.36, cut for the highest 2% near 7.3. The full list was thinned out, with the highest values kept by preference.

This is an account of results in article PMC10726135, “HNF4α isoforms regulate the circadian balance between carbohydrate and lipid metabolism in the liver”.

This assay deals with T1, HNF4alpha8 (COS-7 nuclear extract) (Homo sapiens, UniProt P41235-5 1-452).
T1 sequence: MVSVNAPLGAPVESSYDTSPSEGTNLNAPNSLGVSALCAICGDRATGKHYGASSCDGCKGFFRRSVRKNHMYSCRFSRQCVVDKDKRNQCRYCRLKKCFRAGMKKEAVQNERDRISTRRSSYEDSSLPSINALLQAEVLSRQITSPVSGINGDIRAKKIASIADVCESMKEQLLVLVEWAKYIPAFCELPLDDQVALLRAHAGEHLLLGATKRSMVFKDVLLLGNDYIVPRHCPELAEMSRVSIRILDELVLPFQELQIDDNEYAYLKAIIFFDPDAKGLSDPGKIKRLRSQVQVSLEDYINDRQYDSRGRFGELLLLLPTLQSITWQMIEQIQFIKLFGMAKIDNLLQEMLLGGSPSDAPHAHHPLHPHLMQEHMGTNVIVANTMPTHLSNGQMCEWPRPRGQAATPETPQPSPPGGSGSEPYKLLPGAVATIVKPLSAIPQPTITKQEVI
As to the kind of experiment: protein-binding microarray; COS-7 nuclear extract on double-stranded Agilent 4x180k PBM; binding buffer, salt, pH and temperature not given in the material; high values mean tight binding. The note with it: chain copies: 2; label: 3' end of strand 1 on the slide; dsDNA, one strand shown. In short, it runs like this:
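A human HNF4α isoform was expressed in COS-7 cells by transient CaPO4 transfection, and nuclear extracts were prepared. These were applied to a custom Agilent SurePrint G3 4x180k array carrying ~44,000 test sequences in quadruplicate as double-stranded ~60-nt oligonucleotides, and an Agilent G2565CA scanner imaged bound HNF4α at 2-µm resolution. The background-corrected, normalized gProcessedSignal from Agilent software was used as the binding signal.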
Regarding “ATTCATTCCCTAAGATTCTGGTCAAAGGTCGCCTAGGGAGATTAGAGTATCGGTCGA”, the binding signal turned out to be 7.83 log2 normalized intensity.

For the sequence “GCTTATCTGGGAGGGGGAGGTTTTGTGTCTGCCTAGGGAGATTAGAGTATCGGTCGA”, the binding signal worked out at 0.884 log2 normalized intensity.

With “GCTTGGCAAACATTTCACTTTGCTCCCTCCGCCTAGGGAGATTAGAGTATCGGTCGA”, the binding signal worked out at 2.18 log2 normalized intensity.

“ATTGACATTTGGGGTCAGATAATTCTTTGCGCCTAGGGAGATTAGAGTATCGGTCGA”: the binding signal is 2.42 log2 normalized intensity.

Consider “GATACAACGGTTCAAAGGACAGACTTTGGAGCCTAGGGAGATTAGAGTATCGGTCGA”, for which the binding signal was 4.08 log2 normalized intensity.

With “AATGTCTGGAAGTTCTTCCTTAAGTCTAACGCCTAGGGAGATTAGAGTATCGGTCGA”, the binding signal was 0.865 log2 normalized intensity.

“AGCCGTCTGGTAAATTTCTAACACTCCCCAGCCTAGGGAGATTAGAGTATCGGTCGA”: the binding signal was 2.15 log2 normalized intensity.

Regarding “TGGTGCTATGTCCCTGACTGTGTGGCTTGCGCCTAGGGAGATTAGAGTATCGGTCGA”, the binding signal turned out to be 0.908 log2 normalized intensity.

In the case of “TGCACATTCCCTCCAGCAGGGGATGCCCTTGCCTAGGGAGATTAGAGTATCGGTCGA”, the binding signal is 2.84 log2 normalized intensity.

Consider “TATCTTTGGAGAATGCCTTTTGTGTAGGAGGCCTAGGGAGATTAGAGTATCGGTCGA”, for which the binding signal was determined as 1.69 log2 normalized intensity.

For “TACCTGTGCAGATATTTAACCTTTGATCTGGCCTAGGGAGATTAGAGTATCGGTCGA”, the binding signal turned out to be 8.15 log2 normalized intensity.

For “AGTGGAATGTGCCCTTTGACCTCTCTCTCCGCCTAGGGAGATTAGAGTATCGGTCGA”, the binding signal came out at 8.33 log2 normalized intensity.

For the sequence “ACGACCTTTGGACTTGAATTATCCTTATGGGCCTAGGGAGATTAGAGTATCGGTCGA”, the binding signal was 6.99 log2 normalized intensity.

With “ATTGTGAAACGTTTGAATTCTTGCCTATCCGCCTAGGGAGATTAGAGTATCGGTCGA”, the binding signal was determined as -0.841 log2 normalized intensity.

In the case of “ACACAGGACTTGATCCAGGGCAAAGGTCATGCCTAGGGAGATTAGAGTATCGGTCGA”, the binding signal was 7.91 log2 normalized intensity.

“GACATAAATCACATTGTTAGCATAGCCTATGCCTAGGGAGATTAGAGTATCGGTCGA”: the binding signal is -0.813 log2 normalized intensity.

Take “CCCTCGACCTTTGCCCTCCATAAGGGGGAGGCCTAGGGAGATTAGAGTATCGGTCGA”: the binding signal is 6.74 log2 normalized intensity.

“CATCTGGGCAAGGTGTCAACCTTCATTCTCGCCTAGGGAGATTAGAGTATCGGTCGA”: the binding signal was 0.575 log2 normalized intensity.

On to “AGGCCAAACAAAAATATGGACTTTGGAATTGCCTAGGGAGATTAGAGTATCGGTCGA”, for which the binding signal was 8.4 log2 normalized intensity.

For “CACAAATTGGAGAGCATCTTGGACTTGGGAGCCTAGGGAGATTAGAGTATCGGTCGA”, the binding signal was 3.16 log2 normalized intensity.

Turning to “GAGTTGGAGAAGAGCAAAGATCATCTGGTGGCCTAGGGAGATTAGAGTATCGGTCGA”, the binding signal amounted to 1.45 log2 normalized intensity.

In the case of “CCCCATATCCAGTCAATCCCGTGGACTTTGGCCTAGGGAGATTAGAGTATCGGTCGA”, the binding signal stood at 6.13 log2 normalized intensity.

As to “CTCTTTAGGCTGGACTCTGACCCATTCCTTGCCTAGGGAGATTAGAGTATCGGTCGA”, the binding signal came to 5.82 log2 normalized intensity.

Take “TAACTCCTTTGTGTGAATCGACCTTTAGCAGCCTAGGGAGATTAGAGTATCGGTCGA”: the binding signal is 6.42 log2 normalized intensity.

In the case of “AGGTCAGGGAGTAGGTTTGATTTGTGAAAGGCCTAGGGAGATTAGAGTATCGGTCGA”, the binding signal stood at 1.03 log2 normalized intensity.

As to “GACATAACACAGGTGACCTTTGCTCCGGTTGCCTAGGGAGATTAGAGTATCGGTCGA”, the binding signal worked out at 7.92 log2 normalized intensity.

“ACAAAGATCATAAATGCCTCCCCCTCTTTAGCCTAGGGAGATTAGAGTATCGGTCGA”: the binding signal is 3.85 log2 normalized intensity.

Consider “GACCTCTGGACCTCATCTTCCTCCCCAATAGCCTAGGGAGATTAGAGTATCGGTCGA”, for which the binding signal was 4.6 log2 normalized intensity.

“CCTTTGCACCAGAGATAATATGCTTACTTAGCCTAGGGAGATTAGAGTATCGGTCGA”: the binding signal was 0.614 log2 normalized intensity.

For the sequence “CCTGAGCCTGGACCTTGGAATGTCAAGATTGCCTAGGGAGATTAGAGTATCGGTCGA”, the binding signal was found to be 3.05 log2 normalized intensity.

In the case of “ACTTTGACCTTGTTTTCAATGACTACCTGTGCCTAGGGAGATTAGAGTATCGGTCGA”, the binding signal stood at 2.13 log2 normalized intensity.

In the case of “CACTTCCCGAGTGAGGCAATGCCTCGCCCTGCCTAGGGAGATTAGAGTATCGGTCGA”, the binding signal is -0.664 log2 normalized intensity.

Take “TTTCTTAATTGCCCTTTGCCCTTTGCCCAAGCCTAGGGAGATTAGAGTATCGGTCGA”: the binding signal was found to be 8.84 log2 normalized intensity.

For the sequence “AATCAACCTTTGATCGTTTGCATGCAGGGCGCCTAGGGAGATTAGAGTATCGGTCGA”, the binding signal was 3.98 log2 normalized intensity.

On to “TATCCAATAAAACACTATCTTCTTTCAGTGGCCTAGGGAGATTAGAGTATCGGTCGA”, for which the binding signal was determined as 0.405 log2 normalized intensity.

“CTTCCAGTCCACAGTCCAGTGACTATCTGCGCCTAGGGAGATTAGAGTATCGGTCGA”: the binding signal came to 1.02 log2 normalized intensity.

Regarding “CGACCTTTGCTCCCGACTCTGAGGCTCCATGCCTAGGGAGATTAGAGTATCGGTCGA”, the binding signal came to 5.96 log2 normalized intensity.

For “GGAGAGGATGGGGACAAAGGTCAAGAAAGCGCCTAGGGAGATTAGAGTATCGGTCGA”, the binding signal amounted to 6.33 log2 normalized intensity.

“TATCAGCTTTGAGACACCTGGCCAAGTACAGCCTAGGGAGATTAGAGTATCGGTCGA”: the binding signal was -0.899 log2 normalized intensity.

Take “ACTGCTCCAGTGGACATTGGCCCTTTGACCGCCTAGGGAGATTAGAGTATCGGTCGA”: the binding signal was 6.76 log2 normalized intensity.

Take “ACCTCCTGGGCCCAAGTGCTCCTCCCCATCGCCTAGGGAGATTAGAGTATCGGTCGA”: the binding signal was 3.58 log2 normalized intensity.

As for “CCCTGACCAAGGGTCATGCTGGTCTCCTTGGCCTAGGGAGATTAGAGTATCGGTCGA”, the binding signal was 2.46 log2 normalized intensity.

Turning to “TTGACCTTCGAACCCTTGCCATTTACATCAGCCTAGGGAGATTAGAGTATCGGTCGA”, the binding signal is 6.21 log2 normalized intensity.
